Gli-Sufu block: Gli-Sufu pathway antagonists, primary screen, luciferase luminescence, Sufu-KO-LIGHT cells, uHTS; 0.74% of 340,000 active; inhibition, % at 5 µM; Sufu-KO-LIGHT fibroblasts, Gli luciferase reporter luminescence; AID 588413, 2011;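 active means inhibition above about 55%, limit read from the data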;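 further: 0% = DMSO-treated cells and 100% = wells with medium but no cells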
Mdm2-MdmX inh: inhibitors of human Mdm2-MdmX association, primary screen, cell-based, luminescence, split luciferase, SaOS-2, uHTS. Protein Mdm4 (Homo sapiens) + E3 ubiquitin-protein ligase Mdm2 (Homo sapiens), …. SaOS-2 split-luciferase Mdm2/MdmX complementation. inhibition, % at 8 µM. 3% of 330,000 active;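 active means inhibition of at least 50% at 8 µM in the primary screen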
Target sequence (O15151 whole entry, looked up): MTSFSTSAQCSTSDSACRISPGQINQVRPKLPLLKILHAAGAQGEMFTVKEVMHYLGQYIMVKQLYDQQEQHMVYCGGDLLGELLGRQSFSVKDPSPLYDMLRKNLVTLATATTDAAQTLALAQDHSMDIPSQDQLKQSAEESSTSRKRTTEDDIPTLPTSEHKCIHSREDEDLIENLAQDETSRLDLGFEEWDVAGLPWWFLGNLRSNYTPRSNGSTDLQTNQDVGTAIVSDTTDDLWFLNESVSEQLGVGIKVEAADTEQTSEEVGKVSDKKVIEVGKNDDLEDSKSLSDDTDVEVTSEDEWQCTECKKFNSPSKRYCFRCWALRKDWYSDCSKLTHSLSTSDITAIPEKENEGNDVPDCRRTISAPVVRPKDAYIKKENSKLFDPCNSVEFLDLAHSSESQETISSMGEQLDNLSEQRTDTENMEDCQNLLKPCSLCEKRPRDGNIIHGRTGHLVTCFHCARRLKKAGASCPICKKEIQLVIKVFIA
Target sequence (Q00987 whole entry, looked up): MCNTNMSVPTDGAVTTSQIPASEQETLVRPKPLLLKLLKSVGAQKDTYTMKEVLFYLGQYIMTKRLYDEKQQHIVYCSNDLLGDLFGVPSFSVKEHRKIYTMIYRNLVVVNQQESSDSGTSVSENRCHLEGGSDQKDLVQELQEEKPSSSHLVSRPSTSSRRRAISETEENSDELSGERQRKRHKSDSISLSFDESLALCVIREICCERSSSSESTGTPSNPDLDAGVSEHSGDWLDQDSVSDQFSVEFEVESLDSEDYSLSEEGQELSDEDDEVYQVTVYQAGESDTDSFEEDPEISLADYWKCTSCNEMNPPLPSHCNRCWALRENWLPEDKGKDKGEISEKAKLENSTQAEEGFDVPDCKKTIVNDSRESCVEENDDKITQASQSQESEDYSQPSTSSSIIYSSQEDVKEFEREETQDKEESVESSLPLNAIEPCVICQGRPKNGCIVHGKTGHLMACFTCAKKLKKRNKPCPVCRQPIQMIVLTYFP
Jurkat NFkB inh: inhibitors of induced NF-kB luciferase reporter, primary screen, TCR NF-kB activation inhibitor project, cell-based, luminescence, uHTS | Jurkat, PMA/ionomycin-induced NF-kB luciferase reporter | inhibition, % at 4 µM | 0.53% of 330,000 active; in the data active means inhibition above about 50%
697 NFkB inh: inhibitors of PMA/ionomycin-induced NF-kB reporter, 697 cells, primary screen, B-cell NF-kB inhibitor project, cell-based, luminescence, uHTS. 697 B-cell NF-kB luciferase reporter, 16 h. inhibition, % at 4 µM. 0.33% of 330,000 active; in the data active means inhibition above about 35%
Beta apoptosis: inhibitors of cytokine-induced beta cell apoptosis, primary screen, luminescence. 0.8% of 300,000 active. protection from apoptosis, % (test concentration not listed). AID 435005, 2010. INS-1E cytokine-induced death, ATP luminescence, 48 h; percent of positive-control rescue, neutral wells zero;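 active means Every replicate reaches about 75%, or at least half do and their mean reaches it too, limit read from the data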;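 further: 0% = cytokine-treated negative control wells and 100% = positive control rescue; higher means more ATP so stronger rescue from cytokine killing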
Mdm2 MdmX conf: Mdm2-MdmX complex disruptors, retested hits, confirmation, luminescence, single concentration; shares compounds with Mdm2-MdmX inh; inhibition, % at 8 µM; Mdm2-MdmX binding, luminescent assay; AID 489028, 2010; 55% of 10,000 active; in the data active means inhibition above about 40%
Full FLuc ctr: full-length luciferase signal inhibition, confirmation, counter-screen for Mdm2/MdmX interaction inhibitor project, cell-based, single concentration, SaOS-2; shares compounds with Mdm2-MdmX inh; SaOS-2 full-length luciferase counterscreen, luminescence; inhibition, % at 8 µM; 77% of 6,200 active; AID 504607, 2011;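 active means mean inhibition at 8 µM reaching about 37%, which flags the compound as non-specific, limit read from the data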;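 further: p53-null SaOS-2 cells with luciferase driven by a doxycycline-inducible promoter; compound on cells about two nights before reading with doxycycline added after day one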
An asterisk follows results filed as active; / = no result shown. Hits are enriched below; roughly 4% of the tested compounds scored in any of these assays.

SMILES	Gli-Sufu block	Mdm2-MdmX inh	Jurkat NFkB inh	697 NFkB inh	Beta apoptosis	Mdm2 MdmX conf	Full FLuc ctr
COc1ccc(Cl)cc1NC(=O)Nc1cccc([N+](=O)[O-])c1C	-7	53*	-8	17	15	29	/
Cc1ccc2c(c1)C(=O)N1[C@H]3c4cc(C)ccc4OC[C@@H]3[C@H](c3ccccc3)[C@]1(C)C(=O)N2	5	54*	3	15	7	43*	38*
Cc1c(C)c2ccc(OC(C)C(=O)NCCc3c[nH]c4ccccc34)cc2oc1=O (centres undefined)	3	21	-6	13	3	/	/
CCN1CCN(c2ncnc3c2cnn3-c2ccccc2)CC1	-35	-14	-57	-30	-3	/	/
CC1(C)CC2(CCO1)OC(=O)CC2C(=O)Nc1ccccc1Cl (centres undefined)	3	3	0	2	-3	/	/
N#CC1(NC(=O)Cn2ncc(Cl)c(Cl)c2=O)CCCCC1	1	98*	8	-13	-13	83*	30
CCCCCCCC(=O)Nc1ccc(C(=O)N/N=C/c2cccc([N+](=O)[O-])c2)cc1	-16	88*	1	-6	95*	19	/
COC(=O)c1[nH]c2cc(OC)ccc2c1NC(=O)CN1CCC(C(N)=O)CC1	8	2	1	4	-13	/	/
COc1ccc(/C=C/C(=O)NNC(=O)c2cc(C)oc2C)cc1	-6	31	35	6	1	/	/
O=C(Nc1ccccc1N1CCOCC1)c1cc(-c2ccco2)nc2ccccc12	5	70*	4	2	-1	53*	68*
OCCCn1c(C2CCCN2c2nc(-c3ccc(F)cc3)cs2)nc2cc(Cl)c(N3CCCCC3)cc21 (centres undefined)	15	63*	11	5	-8	-6	/
Cc1cccc(N2CCN(S(=O)(=O)c3ccc4c(c3)n(C)c(=O)c(=O)n4C)CC2C)c1 (centres undefined)	-5	68*	5	19	-4	-24	/
O=C1NCCCN1Cc1ccc(F)cc1	5	-5	5	10	-11	/	/
CC(=O)O[C@]1(C(C)=O)CC[C@H]2[C@@H]3C[C@H](C)C4=CC(=O)CC[C@]4(C)[C@H]3CC[C@@]21C	11	16	9	-15	4	/	/
COc1ccc(/C=N/NC(=O)c2cccc(Br)c2)cc1Cn1cc(Cl)cn1	-2	60*	26	6	1	50*	67*
O=[N+]([O-])c1cccc(/C=N/Nc2nc(N3CCOCC3)nc(N3CCOCC3)n2)c1	2	7	3	12	2	/	/
Cc1c(C(=O)N2CCC(n3nccc3NC(=O)C3CC3)CC2)[nH]c2ccc(Cl)cc12	-8	21	5	0	0	/	/
CN(C)CCCNC(=O)CC1C[C@H](C(=O)N2CCCCC2)[C@@]2(CCc3ccccc3)c3[nH]c4ccccc4c3CCN2C1=O (some centres undefined)	6	83*	7	12	8	24	/
CC(C)n1c(O)c(/C=C2\C=NN=C2c2ccccc2)sc1=S	-7	61*	0	-18	-9	43*	48*
CCOC(=O)c1ccc(NC(=O)COc2ccccc2CNCCc2ccccc2)cc1	34	63*	-17	-7	22	16	/
CCN(CC)C(=O)C1CCCc2c1[nH]c1ccc(Cl)cc21 (centres undefined)	-15	84*	3	-84	-1	72*	35
CCOc1ccccc1NC(=O)C1CCCN1S(=O)(=O)c1ccccc1C(F)(F)F (centres undefined)	9	22	-5	11	/	/	/
CCOc1ccc(CN(C)C(=O)CCl)cc1	0	56*	9	25	2	22	/
O=C1COc2ccc(C(=O)CSc3nc4ccccc4c(=O)n3-c3ccc(Cl)c(Cl)c3)cc2N1	8	98*	2	-12	69	24	/
Cc1ccc(N(CCC#N)C(=O)CN2C(=O)NC(Cc3ccccc3)C2=O)cc1 (centres undefined)	2	-22	-4	-36	0	/	/
SMILES	Gli-Sufu block	Mdm2-MdmX inh	Jurkat NFkB inh	697 NFkB inh	Beta apoptosis	Mdm2 MdmX conf	Full FLuc ctr
Cc1cc(C)c(NC(=O)Cn2c(=O)c3cccn3c3ccccc32)c(C)c1	-1	3	5	6	1	/	/
Cn1cc(C(=O)N/N=C/c2ccc3c(c2)OCO3)c2ccccc21	-52	66*	2	-201	9	44*	64*
c1ccc(C2=Nn3c(nnc3-c3n[nH]c4c3CCC4)SC2)cc1	42	71*	-34	15	/	51*	89*
O=C(CSc1nnnn1-c1cccc(Cl)c1)Nc1ccc2c(c1)CCC2	/	71*	-5	-6	6	37	60*
O=C(NCCc1ccccc1Cl)c1ccc2nc3ccccc3c(=O)n2c1	1	-7	-2	12	/	/	/
O=C(COC(=O)c1ccccn1)c1ccc([N+](=O)[O-])cc1	1	-3	-12	20	2	/	/
CCOC(=O)C1=C(C)NC(C)=C(C(=O)OCC)C1c1sccc1C	19	24	-15	-28	-3	/	/
O=C(CC1CCCC1)Nc1ccc2c(c1)CCC2	-34	-43	-62	-51	-4	/	/
Cc1cc(N2CCN(C)CC2)ccc1NC(=O)c1ccc(-c2ccc(Cl)cc2)o1	8	52*	40	-4	53	45*	74*
O=C(NCc1ccccc1)C1CCCN(c2cnccn2)C1 (centres undefined)	-10	-5	12	-10	5	/	/
O=S(=O)(Nc1nc2ccccc2nc1N1CCN(c2ccccc2F)CC1)c1ccc(Cl)cc1	17	26	-2	-2	4	/	/
COc1cc2[nH]c(=O)n(CCC(=O)N3CCN(c4cc(Cl)ccc4C)CC3)c(=O)c2cc1OC	6	75*	3	-15	7	13	/
Cc1cc(C)cc(NC(=O)CCn2ccnc2)c1	10	-20	-1	7	-5	/	/
Cc1ccc(Nc2nc(NCCO)c3ccccc3n2)cc1C	12	55*	-7	-32	/	25	/

Screening results from PubChem.
